In PMC7862700, “An all-to-all approach to the identification of sequence-specific readers for epigenetic DNA modifications on cytosine” one finds binding signal data, which are given here for 1 sequence.

Common to all, as to test: DAPPL (digital affinity profiling via proximity ligation, sequencing); 10 mM Tris-HCl pH 7.5, 50 mM NaCl, 1 mM DTT, 4% glycerol, room temperature, 30 min; GST-TFs on glutathione beads, 16-mer random dsDNA library, 0.1% formaldehyde crosslink after washing; high values mean tight binding
Experiment [1] has as its target T1, FEV (Homo sapiens, UniProt Q99581 1-238).
T1 sequence: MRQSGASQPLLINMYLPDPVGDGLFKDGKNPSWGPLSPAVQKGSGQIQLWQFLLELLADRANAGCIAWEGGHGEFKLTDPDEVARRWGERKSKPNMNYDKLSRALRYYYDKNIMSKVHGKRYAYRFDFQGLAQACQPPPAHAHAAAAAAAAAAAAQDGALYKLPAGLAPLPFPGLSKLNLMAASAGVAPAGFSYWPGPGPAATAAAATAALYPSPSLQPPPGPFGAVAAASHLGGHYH
Particulars: protein: recombinant; tags: N-terminal GST; dsDNA, one strand shown. In outline:
(§1)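 Human transcription factors were made in yeast as GST fusions, captured on glutathione beads and barcoded with DNA. With a tag-only sample included, the pool was incubated with 200 nmole of a random double-stranded 16-mer DNA library in Tris/NaCl/DTT/glycerol buffer at room temperature for 30 min, then crosslinked with 0.1% formaldehyde after washing, ligated by proximity, amplified and sequenced. For binding signal, each hexamer's read frequency for a factor is divided by its frequency for the tag-only sample.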

Experiment [2] has as its target ETV5 (Homo sapiens, UniProt P41161 1-510). Conditions: protein: recombinant; tags: N-terminal GST; dsDNA, one strand shown. The method in brief:
as §1

In experiment [3] the target is HSF1 (Homo sapiens, UniProt Q00613 1-529). Particulars: protein: recombinant; tags: N-terminal GST; chain copies: 3; dsDNA, one strand shown. The method in brief: as §1
Experiment [4] has as its target T2, SPIC (Homo sapiens, UniProt Q8N5J4 1-248).
T2 sequence: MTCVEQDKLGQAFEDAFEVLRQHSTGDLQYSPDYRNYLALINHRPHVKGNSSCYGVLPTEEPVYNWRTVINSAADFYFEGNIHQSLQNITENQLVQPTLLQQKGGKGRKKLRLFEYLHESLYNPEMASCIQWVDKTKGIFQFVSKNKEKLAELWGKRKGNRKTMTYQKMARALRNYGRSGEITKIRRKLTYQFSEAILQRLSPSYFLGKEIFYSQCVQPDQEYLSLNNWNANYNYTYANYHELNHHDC
Conditions: protein: recombinant; tags: N-terminal GST; dsDNA, one strand shown. The method in brief: as §1

Experiment [5] concerns the target ELF4 (Homo sapiens, UniProt Q99607 1-663). Conditions: protein: recombinant; tags: N-terminal GST; dsDNA, one strand shown. The method in brief: as §1
The target in experiment [6] is T3, ELK4 (Homo sapiens, UniProt P28324-2 1-405).
T3 sequence: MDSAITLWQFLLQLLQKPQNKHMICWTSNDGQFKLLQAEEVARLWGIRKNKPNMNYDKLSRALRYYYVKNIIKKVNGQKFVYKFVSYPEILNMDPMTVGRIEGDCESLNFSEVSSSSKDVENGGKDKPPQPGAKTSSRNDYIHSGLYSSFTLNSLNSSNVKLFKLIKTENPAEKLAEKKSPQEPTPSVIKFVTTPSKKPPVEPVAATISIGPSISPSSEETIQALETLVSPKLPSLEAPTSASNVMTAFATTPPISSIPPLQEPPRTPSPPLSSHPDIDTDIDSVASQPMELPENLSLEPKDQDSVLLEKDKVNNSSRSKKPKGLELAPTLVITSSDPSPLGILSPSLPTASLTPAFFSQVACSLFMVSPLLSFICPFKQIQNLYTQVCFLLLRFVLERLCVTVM
Particulars: protein: recombinant; tags: N-terminal GST; dsDNA, one strand shown. The method in brief: as §1

In experiment [7] the target is T4, ETV2 (Homo sapiens, UniProt O00321 1-342).
T4 sequence: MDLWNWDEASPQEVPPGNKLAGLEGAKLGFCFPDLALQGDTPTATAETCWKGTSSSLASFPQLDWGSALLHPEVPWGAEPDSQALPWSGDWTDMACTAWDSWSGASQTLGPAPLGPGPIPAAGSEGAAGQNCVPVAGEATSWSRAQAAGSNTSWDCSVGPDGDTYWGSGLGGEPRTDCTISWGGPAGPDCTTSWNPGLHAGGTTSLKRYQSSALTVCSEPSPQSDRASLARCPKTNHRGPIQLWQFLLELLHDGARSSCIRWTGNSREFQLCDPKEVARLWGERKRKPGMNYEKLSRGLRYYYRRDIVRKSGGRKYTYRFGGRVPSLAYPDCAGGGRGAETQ
Particulars: protein: recombinant; tags: N-terminal GST; dsDNA, one strand shown. The method in brief:
as §1

For experiment [8], the target named is T5, ELF3 (Homo sapiens, UniProt P78545 1-371).
T5 sequence: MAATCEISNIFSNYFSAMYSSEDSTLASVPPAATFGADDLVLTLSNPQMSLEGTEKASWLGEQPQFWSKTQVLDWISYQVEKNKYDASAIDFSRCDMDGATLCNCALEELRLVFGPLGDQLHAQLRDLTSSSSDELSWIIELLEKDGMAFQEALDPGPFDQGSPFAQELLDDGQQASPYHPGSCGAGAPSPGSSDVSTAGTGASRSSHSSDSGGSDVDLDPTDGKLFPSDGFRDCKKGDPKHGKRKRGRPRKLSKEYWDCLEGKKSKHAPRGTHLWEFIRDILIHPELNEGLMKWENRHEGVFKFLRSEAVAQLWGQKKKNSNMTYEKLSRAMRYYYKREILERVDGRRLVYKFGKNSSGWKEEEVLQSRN
Conditions: protein: recombinant; tags: N-terminal GST; dsDNA, one strand shown. The method in brief: as §1

The target in experiment [9] is CRX (Homo sapiens, UniProt O43186 1-299). Particulars: protein: recombinant; tags: N-terminal GST; dsDNA, one strand shown. In outline:
as §1

Experiment [10] has as its target ETV1 (Homo sapiens, UniProt P50549 1-477). Conditions: protein: recombinant; tags: N-terminal GST; dsDNA, one strand shown. The method in brief: as §1
The target of experiment [11] is T6, ERF (Homo sapiens, UniProt P50548 1-548).
T6 sequence: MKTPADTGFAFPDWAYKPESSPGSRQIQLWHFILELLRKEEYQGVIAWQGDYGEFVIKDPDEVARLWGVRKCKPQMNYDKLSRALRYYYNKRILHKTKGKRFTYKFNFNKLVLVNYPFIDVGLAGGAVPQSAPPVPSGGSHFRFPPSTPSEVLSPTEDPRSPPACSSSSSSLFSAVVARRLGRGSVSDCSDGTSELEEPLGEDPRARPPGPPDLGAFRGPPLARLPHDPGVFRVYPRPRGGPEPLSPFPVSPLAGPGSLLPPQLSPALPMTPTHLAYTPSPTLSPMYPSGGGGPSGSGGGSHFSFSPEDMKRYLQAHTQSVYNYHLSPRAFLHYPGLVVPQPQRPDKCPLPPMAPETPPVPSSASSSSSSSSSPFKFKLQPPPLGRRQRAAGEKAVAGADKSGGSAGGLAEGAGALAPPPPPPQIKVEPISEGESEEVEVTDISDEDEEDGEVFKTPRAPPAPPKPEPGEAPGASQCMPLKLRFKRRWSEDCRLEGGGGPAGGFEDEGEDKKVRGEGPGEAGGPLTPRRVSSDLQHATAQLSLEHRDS
Conditions: protein: recombinant; tags: N-terminal GST; dsDNA, one strand shown. In outline:
as §1

Experiment [12] deals with T7, ETV3L (Homo sapiens, UniProt Q6ZN32 1-361).
T7 sequence: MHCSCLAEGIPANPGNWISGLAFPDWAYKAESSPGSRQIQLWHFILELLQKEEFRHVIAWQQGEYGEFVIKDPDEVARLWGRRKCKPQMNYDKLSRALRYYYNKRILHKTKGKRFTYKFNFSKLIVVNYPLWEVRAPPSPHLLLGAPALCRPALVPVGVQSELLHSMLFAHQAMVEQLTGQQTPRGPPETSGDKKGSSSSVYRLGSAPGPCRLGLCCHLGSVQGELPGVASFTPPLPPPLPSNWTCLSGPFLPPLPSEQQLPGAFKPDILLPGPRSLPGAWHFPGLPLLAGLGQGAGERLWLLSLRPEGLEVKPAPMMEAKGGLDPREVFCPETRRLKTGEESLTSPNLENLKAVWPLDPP
Conditions: protein: recombinant; tags: N-terminal GST; dsDNA, one strand shown. The method in brief: as §1

Experiment [13] deals with T8, ETS2 (Homo sapiens, UniProt P15036 1-469).
T8 sequence: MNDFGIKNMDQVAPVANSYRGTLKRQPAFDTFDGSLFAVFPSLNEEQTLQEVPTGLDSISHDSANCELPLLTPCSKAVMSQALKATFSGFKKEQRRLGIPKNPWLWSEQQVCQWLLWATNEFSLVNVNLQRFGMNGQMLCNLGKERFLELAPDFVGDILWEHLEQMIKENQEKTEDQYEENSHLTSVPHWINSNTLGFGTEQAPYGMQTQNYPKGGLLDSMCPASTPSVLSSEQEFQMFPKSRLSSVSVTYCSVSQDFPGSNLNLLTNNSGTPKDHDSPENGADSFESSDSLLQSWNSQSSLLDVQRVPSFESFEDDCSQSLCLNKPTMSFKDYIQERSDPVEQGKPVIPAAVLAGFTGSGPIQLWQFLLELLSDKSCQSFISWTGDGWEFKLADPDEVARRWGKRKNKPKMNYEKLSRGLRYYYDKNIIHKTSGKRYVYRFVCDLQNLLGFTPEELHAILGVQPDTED
Conditions: protein: recombinant; tags: N-terminal GST; dsDNA, one strand shown. The method in brief: as §1

The target in experiment [14] is T9, SPDEF (Homo sapiens, UniProt O95238 1-335).
T9 sequence: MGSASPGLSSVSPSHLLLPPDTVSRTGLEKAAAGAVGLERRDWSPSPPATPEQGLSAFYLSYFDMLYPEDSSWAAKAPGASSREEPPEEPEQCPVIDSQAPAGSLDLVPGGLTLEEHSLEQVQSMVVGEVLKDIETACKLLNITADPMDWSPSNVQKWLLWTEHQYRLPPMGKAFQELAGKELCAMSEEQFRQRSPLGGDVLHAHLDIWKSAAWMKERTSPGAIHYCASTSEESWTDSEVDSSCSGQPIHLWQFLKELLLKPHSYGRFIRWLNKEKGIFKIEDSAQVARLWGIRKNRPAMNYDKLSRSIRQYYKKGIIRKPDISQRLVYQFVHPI
Conditions: protein: recombinant; tags: N-terminal GST; dsDNA, one strand shown. In outline:
as §1

For experiment [15], the target named is T10, ETV7 (Homo sapiens, UniProt Q9Y603 1-341).
T10 sequence: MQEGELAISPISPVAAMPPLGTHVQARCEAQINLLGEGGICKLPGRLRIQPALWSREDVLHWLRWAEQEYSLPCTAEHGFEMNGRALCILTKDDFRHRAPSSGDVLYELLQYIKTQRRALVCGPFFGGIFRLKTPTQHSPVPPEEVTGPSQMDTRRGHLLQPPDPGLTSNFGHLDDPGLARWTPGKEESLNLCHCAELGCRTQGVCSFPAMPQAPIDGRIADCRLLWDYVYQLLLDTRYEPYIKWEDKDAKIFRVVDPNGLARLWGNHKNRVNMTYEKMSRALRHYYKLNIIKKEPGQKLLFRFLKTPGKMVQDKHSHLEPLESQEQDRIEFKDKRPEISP
Particulars: protein: recombinant; tags: N-terminal GST; dsDNA, one strand shown. The method in brief: as §1

Experiment [16] addresses T11, ELF5 (Homo sapiens, UniProt Q9UKW6-2 1-255).
T11 sequence: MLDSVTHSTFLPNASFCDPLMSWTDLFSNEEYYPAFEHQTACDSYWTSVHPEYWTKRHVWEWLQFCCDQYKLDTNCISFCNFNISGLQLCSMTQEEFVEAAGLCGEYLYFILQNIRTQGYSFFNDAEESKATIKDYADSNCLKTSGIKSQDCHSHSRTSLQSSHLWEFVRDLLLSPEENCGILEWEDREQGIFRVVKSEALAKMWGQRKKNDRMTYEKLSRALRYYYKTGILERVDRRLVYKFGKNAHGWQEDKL
Conditions: protein: recombinant; tags: N-terminal GST; dsDNA, one strand shown. The method in brief:
as §1

For experiment [17], the target named is T12, ETV3 (Homo sapiens, UniProt P41162-2 1-143).
T12 sequence: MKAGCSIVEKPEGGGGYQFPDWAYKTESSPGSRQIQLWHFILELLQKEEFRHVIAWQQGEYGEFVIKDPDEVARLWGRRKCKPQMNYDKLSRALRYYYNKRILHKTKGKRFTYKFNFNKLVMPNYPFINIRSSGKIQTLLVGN
Conditions: protein: recombinant; tags: N-terminal GST; dsDNA, one strand shown. In outline: as §1

In experiment [18] the target is ETV6 (Homo sapiens, UniProt P41212 1-452). Conditions: protein: recombinant; tags: N-terminal GST; dsDNA, one strand shown. In outline:
as §1

ETV5, sequence (P41161 whole entry): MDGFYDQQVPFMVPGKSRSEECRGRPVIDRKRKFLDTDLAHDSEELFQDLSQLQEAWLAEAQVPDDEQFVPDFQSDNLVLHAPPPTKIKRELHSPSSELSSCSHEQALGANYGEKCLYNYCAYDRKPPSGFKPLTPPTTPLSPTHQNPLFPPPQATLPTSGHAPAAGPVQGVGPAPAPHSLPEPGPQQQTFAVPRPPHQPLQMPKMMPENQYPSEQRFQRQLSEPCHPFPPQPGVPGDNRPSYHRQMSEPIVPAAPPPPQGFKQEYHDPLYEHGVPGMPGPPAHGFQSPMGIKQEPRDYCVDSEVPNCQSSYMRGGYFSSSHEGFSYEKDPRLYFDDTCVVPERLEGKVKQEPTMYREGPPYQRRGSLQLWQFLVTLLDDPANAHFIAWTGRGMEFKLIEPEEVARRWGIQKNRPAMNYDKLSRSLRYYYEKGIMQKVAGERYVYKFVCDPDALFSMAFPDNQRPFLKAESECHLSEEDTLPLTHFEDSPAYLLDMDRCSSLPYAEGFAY
ETV1, sequence (P50549 whole entry): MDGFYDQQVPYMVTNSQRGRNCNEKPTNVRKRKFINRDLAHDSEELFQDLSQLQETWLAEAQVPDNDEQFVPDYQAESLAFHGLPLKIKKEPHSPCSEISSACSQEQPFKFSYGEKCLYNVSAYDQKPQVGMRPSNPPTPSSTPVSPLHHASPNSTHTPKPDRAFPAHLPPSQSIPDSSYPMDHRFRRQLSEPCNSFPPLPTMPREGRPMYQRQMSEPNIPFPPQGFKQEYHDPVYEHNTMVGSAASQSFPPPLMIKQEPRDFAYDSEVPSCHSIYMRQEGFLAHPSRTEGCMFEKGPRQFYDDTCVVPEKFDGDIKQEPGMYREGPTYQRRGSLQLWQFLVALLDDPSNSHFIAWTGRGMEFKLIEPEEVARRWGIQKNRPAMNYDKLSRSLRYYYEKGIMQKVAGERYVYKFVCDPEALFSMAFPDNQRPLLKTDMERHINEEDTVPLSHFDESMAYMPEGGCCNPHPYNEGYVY
ELF4, sequence (Q99607 whole entry): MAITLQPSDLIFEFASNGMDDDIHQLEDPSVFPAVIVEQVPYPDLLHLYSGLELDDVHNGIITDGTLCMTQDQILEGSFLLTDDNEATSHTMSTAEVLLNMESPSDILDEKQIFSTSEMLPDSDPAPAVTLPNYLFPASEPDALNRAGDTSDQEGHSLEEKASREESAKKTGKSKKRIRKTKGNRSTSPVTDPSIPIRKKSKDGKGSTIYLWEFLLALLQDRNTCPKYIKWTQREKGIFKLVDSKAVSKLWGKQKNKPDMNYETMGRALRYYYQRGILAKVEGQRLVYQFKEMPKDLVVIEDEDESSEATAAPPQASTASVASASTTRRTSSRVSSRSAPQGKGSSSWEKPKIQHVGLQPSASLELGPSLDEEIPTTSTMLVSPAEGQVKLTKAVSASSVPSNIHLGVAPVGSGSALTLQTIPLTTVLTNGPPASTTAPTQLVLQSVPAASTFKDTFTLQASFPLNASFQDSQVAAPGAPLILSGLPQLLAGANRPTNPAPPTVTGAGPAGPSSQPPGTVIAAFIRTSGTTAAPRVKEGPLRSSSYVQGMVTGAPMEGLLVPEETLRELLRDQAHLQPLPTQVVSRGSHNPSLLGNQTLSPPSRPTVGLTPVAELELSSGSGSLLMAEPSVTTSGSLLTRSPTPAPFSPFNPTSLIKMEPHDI
HSF1, sequence (Q00613 whole entry): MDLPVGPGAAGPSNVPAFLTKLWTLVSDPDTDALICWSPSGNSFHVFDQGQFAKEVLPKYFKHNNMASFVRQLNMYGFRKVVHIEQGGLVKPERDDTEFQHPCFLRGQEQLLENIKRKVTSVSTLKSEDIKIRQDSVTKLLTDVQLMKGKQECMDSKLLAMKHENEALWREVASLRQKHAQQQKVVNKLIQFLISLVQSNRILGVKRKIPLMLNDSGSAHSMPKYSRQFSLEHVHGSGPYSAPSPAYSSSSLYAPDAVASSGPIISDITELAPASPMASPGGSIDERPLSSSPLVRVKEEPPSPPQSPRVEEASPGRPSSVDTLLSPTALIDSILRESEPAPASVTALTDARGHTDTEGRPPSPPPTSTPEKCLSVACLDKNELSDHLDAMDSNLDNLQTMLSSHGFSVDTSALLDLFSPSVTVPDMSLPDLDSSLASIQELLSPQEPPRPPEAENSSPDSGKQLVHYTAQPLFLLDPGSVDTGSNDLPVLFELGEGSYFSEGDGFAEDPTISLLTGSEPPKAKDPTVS
ETV6, sequence (P41212 whole entry): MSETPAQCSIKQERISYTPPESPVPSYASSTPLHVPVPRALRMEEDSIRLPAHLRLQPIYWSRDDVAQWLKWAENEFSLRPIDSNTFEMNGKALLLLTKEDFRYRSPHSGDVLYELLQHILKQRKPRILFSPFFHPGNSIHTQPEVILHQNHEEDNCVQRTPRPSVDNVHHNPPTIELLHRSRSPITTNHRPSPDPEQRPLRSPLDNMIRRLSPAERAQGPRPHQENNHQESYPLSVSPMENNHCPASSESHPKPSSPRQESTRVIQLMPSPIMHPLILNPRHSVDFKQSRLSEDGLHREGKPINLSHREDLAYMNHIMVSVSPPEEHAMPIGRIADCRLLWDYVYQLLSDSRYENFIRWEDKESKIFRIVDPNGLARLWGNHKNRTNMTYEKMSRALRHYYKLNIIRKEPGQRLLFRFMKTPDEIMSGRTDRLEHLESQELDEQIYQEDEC
CRX, sequence (O43186 whole entry): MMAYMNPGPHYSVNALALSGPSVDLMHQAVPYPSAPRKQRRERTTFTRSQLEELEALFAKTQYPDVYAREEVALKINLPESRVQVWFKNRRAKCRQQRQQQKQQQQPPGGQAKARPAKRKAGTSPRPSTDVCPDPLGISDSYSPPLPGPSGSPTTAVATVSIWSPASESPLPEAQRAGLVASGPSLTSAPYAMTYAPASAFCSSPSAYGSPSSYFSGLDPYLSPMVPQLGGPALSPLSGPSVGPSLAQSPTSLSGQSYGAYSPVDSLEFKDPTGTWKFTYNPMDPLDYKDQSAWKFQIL

Consider TCCGGC, for which the binding signal in [1] was 3.33 fold enrichment (6-mer frequency, TF over GST control); in experiment [2], 2.4 fold enrichment (6-mer frequency, TF over GST control); in experiment [3] it was 1.17 fold enrichment (6-mer frequency, TF over GST control); in [4] it was 2.2 fold enrichment (6-mer frequency, TF over GST control); in experiment [5], 1.95 fold enrichment (6-mer frequency, TF over GST control); in experiment [6] it was 2.03 fold enrichment (6-mer frequency, TF over GST control). Moreover, the binding signal in experiment [7] is 2.4 fold enrichment (6-mer frequency, TF over GST control); in experiment [8], 1.97 fold enrichment (6-mer frequency, TF over GST control); in [9], 1.1 fold enrichment (6-mer frequency, TF over GST control); in [10], 2.31 fold enrichment (6-mer frequency, TF over GST control); in experiment [11], 2.13 fold enrichment (6-mer frequency, TF over GST control); in experiment [12] it was 2.23 fold enrichment (6-mer frequency, TF over GST control). In addition, the binding signal in experiment [13] is 2.08 fold enrichment (6-mer frequency, TF over GST control); in experiment [14] it was 3.14 fold enrichment (6-mer frequency, TF over GST control); in [15], 1.95 fold enrichment (6-mer frequency, TF over GST control); in [16], 2.67 fold enrichment (6-mer frequency, TF over GST control); in experiment [17] it was 2.32 fold enrichment (6-mer frequency, TF over GST control); in experiment [18], 2.28 fold enrichment (6-mer frequency, TF over GST control).
